ssDAF-12 act – activates DAF-12 receptor from parasite S. stercoralis; HEK293 ssDAF-12/GRIP1 lit1-tk-luc reporter, luminescence; % of 3 µM dafachronic acid response; activation, % at 6.8 µM; 1% of 370,000 active; AID 652126;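 active = activation above the mean over all tested compounds plus 3 SD, cut at about 0.9% in these data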
hcDAF-12 act – activators of H. contortus DAF-12 nuclear receptor | HEK293 hcDAF-12 lit1-tk-luc reporter, luminescence; 0% DMSO, 100% Δ7-dafachronic acid | activation, % at 6.8 µM | 1.4% of 370,000 active | AID 652067;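 active = activation above the mean of all tested compounds plus 3 SD, cut at about 5.5% in these data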
DAX1 inh-1 – inhibitors of DAX1 repression of SF-1 activated StAR promoter; HEK293T StAR-luciferase reporter, SF-1/DAX-1 repression relief; inhibition, % at 6.8 µM; 1.1% of 370,000 active; AID 652010;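 active = inhibition above the mean over all tested compounds plus 3 SD, cut at about 3.6% in these data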;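 also: higher inhibition means more luminescence from relief of DAX-1 repression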
DAX1 inh-2 – inhibits human nuclear receptor DAX1; inhibition, % at 6.75 µM; HEK293 Gal4-DAX1 luciferase reporter, luminescence; AID 504766; 0.99% of 340,000 active;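 active = inhibition above the mean over all tested compounds plus 3 SD, cut at about 4.2% in these data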;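 also: inhibition shows as a rise in luminescence from relieved DAX1 repression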
Target sequence (P51843 207-470 limits assumed): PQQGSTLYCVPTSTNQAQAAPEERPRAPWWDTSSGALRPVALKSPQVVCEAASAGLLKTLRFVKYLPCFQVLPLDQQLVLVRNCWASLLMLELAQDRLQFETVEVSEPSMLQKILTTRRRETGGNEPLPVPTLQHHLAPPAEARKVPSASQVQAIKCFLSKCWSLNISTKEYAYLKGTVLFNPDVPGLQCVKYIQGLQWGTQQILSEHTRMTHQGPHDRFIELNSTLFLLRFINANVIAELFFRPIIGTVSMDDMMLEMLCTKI
hgDAF-12 ag – agonists of H. glycines DAF-12 nuclear receptor. 1.8% of 370,000 active. HEK293 GAL4-hgDAF12 UAS-luciferase reporter, agonist luminescence; normalized to butyrate control. activation, % at 6.8 µM;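 active = activation above a cutoff set at the mean of all screened compounds plus 3 SD, cut at about 10% in these data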
DAX1 inh confirm – confirmation of human DAX1 (NR0B1) inhibitors; HEK293T StAR-promoter luciferase reporter, SF-1/DAX-1 repression; shares compounds with DAX1 inh-1; inhibition, % at 6.8 µM; 87% of 2,400 active;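 active = inhibition above the average of every tested compound plus 3 SD, cut at about 3.8% in these data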;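 also: active compounds raise luminescence by relieving repression of the StAR reporter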
SF1 AF2mut Luc – nonselective inhibitor or artifact in SF-1 mutant DAX1 counter-screen | shares compounds with DAX1 inh-1 | HEK293 StAR-luciferase, SF-1 AF2 mutant, luminescence | inhibition, % at 6.8 µM | 78% of 2,400 active;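 active = inhibition above the mean of all tested compounds plus 3 SD, cut at about 3% in these data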
LXR ag – LXR-beta agonism as hcDAF-12 counter-screen | shares compounds with hcDAF-12 act | HEK293 Gal4-LXR tk-luc reporter, luminescence, 24 h; normalized: DMSO 0%, positive control 100% | activation, % at 6.8 µM | 3,400 tested, under 10 active | AID 743027;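 active = mean percent activation of the reporter above a cutoff set as the average over tested compounds plus their standard deviation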
hcDAF12 ag – confirmation of H. contortus DAF-12 agonists | activation, % at 6.8 µM | HEK293 hcDAF-12 lit1-tk-luc reporter, luminescence; % of Δ7-dafachronic acid response | shares compounds with hcDAF-12 act | 61% of 3,400 active;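 active = mean activation across triplicate tests above the threshold derived from the earlier primary screen, cut at about 5.5% in these data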
hgDAF12 ag – hgDAF-12 agonism, confirmation assay; shares compounds with hgDAF-12 ag; HEK293 GAL4-hgDAF12 luciferase reporter, agonist mode; percent of butyrate response; activation, % at 6.8 µM; 80% of 3,300 active; AID 743050;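 active = mean activation over triplicate wells above the hit cutoff derived from the earlier primary screen, cut at about 11% in these data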
LXRb DAF12 ctr – activates human LXR-beta, counter-screen for DAF-12 agonists | activation, % at 6.8 µM | AID 743051 | 3,300 tested, under 10 active | shares compounds with hgDAF-12 ag | HEK293 Gal4-LXR luciferase reporter, 24 h;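 active = mean activation of the triplicate above a set limit carried over from the primary screen, none filed active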
Numbers stand for hits; - = inactive; . = no result given. This is a sample that favours compounds with a hit; in the whole collection about 4.1% have one here.

SMILES	ssDAF-12 act	hcDAF-12 act	DAX1 inh-1	DAX1 inh-2	hgDAF-12 ag	DAX1 inh confirm	SF1 AF2mut Luc	hgDAF12 ag	LXRb DAF12 ctr	others
C=CCCN1[C@@H](Cc2ccccc2)COc2ccccc2S1(=O)=O	-	-	-	.	-	.	.	.	.
O=C(/C=C/c1ccccc1)CC(=O)c1ccccc1O	-	-	4.5	4.4	17.3	-	4.0	-	-
C(=NOCc1ccccc1)c1ccccn1	-	-	6.0	-	16.7	6.1	2.9	14.5	-
CC(C)N1CCC(=NNC(=O)c2ccccc2[N+](=O)[O-])CC1	-	-	-	-	-	.	.	.	.
COc1ccccc1OCC(=O)Nc1ncc(C)s1	-	-	10	-	17	8.5	6.7	15	-
O=C(OC12CCCN(C1)/C(=C/c1ccccc1)C2)c1ccc(Cl)cc1 (configuration not stated)	-	-	-	.	-	.	.	.	.
Cc1ccc(NC(=O)/C(Cl)=C\c2ccccc2)cc1	1.6	6.4	6.5	-	17	18	8.1	21	-
CCc1ccc(C=NN2CCN(Cc3ccc(C)cc3C)CC2)cc1	-	-	-	.	-	.	.	.	.
Fc1cccc(Cc2c(-c3ccc(Cl)cc3)nc3ccc(Br)cn23)c1	-	-	4.7	.	17.6	-	-	-	-
C=CCNC(=S)N(C)[C@H]1C[C@H]2c3cc(-c4ccccc4C)ccc3CCN2C[C@H]1[C@H](C)O	-	-	-	.	-	.	.	.	.
COc1cccc(NC(=O)CN(C)C(=O)c2cc3c(s2)CCCCC3)c1	-	-	-	-	-	.	.	.	.
O=C(Nc1nc2cc3c(cc2s1)OCCO3)C1CCCCC1	-	-	14.7	-	13.3	11.6	4.4	15.1	-
Cc1ccc(C(=O)N(CC(=O)NC2CCCC2)c2ccccc2Cl)s1	-	-	-	-	-	.	.	.	.
CCC(C)(C)NC(=S)Nc1ccc(-c2nc3ccc(C)cc3s2)cc1	0.9	9.1	8.4	-	20.2	16.4	7.6	19.2	-	LXR ag=-;hcDAF12 ag=5.7
CC(=O)CCSc1ncnc2sc(-c3ccccc3)cc12	1.2	-	13	-	16	16	7.9	13	-
Clc1ccc(-c2[nH]ncc2N=Nc2ccccc2)cc1	-	-	-	-	-	.	.	.	.
O=c1[nH]c(-c2ccccc2)cn1C1CCN(Cc2ccc(-c3nc4ccccc4nc3-c3ccccc3)cc2)CC1	-	-	-	.	-	.	.	.	.
O/N=C/c1ccn(-c2ccc(Br)cc2)c1	-	-	5.6	4.5	14	5.9	-	-	-
Cc1nc2ccc(NC(=O)COc3ccccc3C)cc2s1	-	-	-	-	-	.	.	.	.
NC(COCc1ccccc1)c1csc(Nc2cc(NCCCO)ncn2)n1 (configuration not stated)	-	-	-	.	-	.	.	.	.
CCN(CC)S(=O)(=O)c1cccc(-c2nc3n(n2)Cc2ccccc2-3)c1	-	-	-	-	-	.	.	.	.
CC(C)c1ccc(C2OCCCO2)cc1	-	-	-	-	-	.	.	.	.
